# Screening results from PubChem BioAssay.
# Pf Dd2 growth – qHTS Primary assay for Inhibitors of Plasmodium falciparum Dd2 growth in vitro | Potency, µM (top dose mostly 28.9 µM), inactives show at the highest dose activity, negative = inhibition, hits mostly inhibitors | 120,000 tested, 4.3% active | AID 1347417, 2020 | P. falciparum Dd2 growth, SYBR Green, 72 h; active means well fitted inhibition curve with a large enough effect;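 further: plate controls were DMSO vehicle for no effect and reference drug for full effect; nearly all actives have a fitted effect of over 65% in size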
#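 Readout: SYBR Green fluorescence, 485 nm excitation, 535 nm emission, after ~16 h lysis at 37C. Before that, Dd2-infected red cells (2.5% hematocrit) grew 72 h with compound, 29 uM top final concentration.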
# An asterisk follows results filed as active; i = inactive; [ ] = remark or other dose. Many of the other results were omitted from the sample, so hits are more common in it than they were. Potency means the concentration at half of the fitted maximal effect.
SMILES,Pf Dd2 growth
CC(C)N(Cc1ccccc1)C(=O)C1CCCN(c2ncnc3onc(-c4ccc(F)cc4)c23)C1 (stereo unspecified),8.91µM*
CSCC(=O)N1CCC(C2CCN(C(C)=O)CC2)C1 (stereo unspecified),-6.4%
CCOc1ccccc1NC(=O)c1sc2nc(C)cc(C)c2c1N,-11.3%
Cc1cc(C)c(C(=O)NCC(N)=O)c(=O)[nH]1,-11.1%
COc1ccccc1-c1nc(C(=O)N2CCCC2)n2ccncc12,10µM*
COc1ccc(-n2ncc3c(N4CCN(c5cccc(C)c5)C(C)C4)ncnc32)cc1 (stereo unspecified),5.62µM*
COc1ccccc1CNC(=O)[C@H]1C[C@@H](O)[C@H](O)[C@@H]2N=C(Nc3ccc(C)cc3)S[C@@H]21,i
CNC(=O)[C@H]1C[C@H](Oc2ccccc2)CN1C(=O)Cn1ccnc1,0.3%
CCc1ccc(-c2cn3c(n2)sc2cc(C(=O)NCCC4=CCCCC4)ccc23)cc1,i
COCCOC1CCN(C(=O)Nc2ccc3c(c2)OCCO3)CC1,47.6%
O=C(NCC1CCOCC1)C1CC(=O)N(c2n[nH]c3cccc(F)c23)C1 (stereo unspecified),-12.7%
Cc1ccc(NC(=O)CN2C(=O)CCSc3ccc(S(=O)(=O)N4CCCC4)cc32)cc1,i
Cc1cccc(C(=O)N2CCCCCC2c2nc(C)no2)c1 (stereo unspecified),-17.4%
CCCCN(C)CCNC(=O)c1cc(-c2cccnc2)nc2ccc(S(=O)(=O)N3CCC(C)CC3)cc12,5.01µM*
Cc1nc(C)c(C(=O)N2CCC(N3C(=O)C4(CCCCC4)C3c3ccccc3)CC2)s1 (stereo unspecified),12.6µM*
COc1ccccc1CCN1CCCC(CN(C)C(=O)C(=O)c2cccn2C)C1 (stereo unspecified),14.1µM*
COc1ccc(C(=O)N2CCN(Cc3cn(-c4ccccc4)nn3)CC2)cc1,i
O=C(Cc1ccc(Cl)cc1)N1CCC2(CC1)NC(=O)N(c1ccc(F)cc1)N2,-10.8%
O=C(NCCc1ccccc1)C1Cn2cccc2C(=O)N1Cc1ccccc1 (stereo unspecified),-19.6%
CN1CCN(CCCNC(=O)Cn2c(-c3cccs3)cc3cc(Cl)ccc32)CC1,12.6µM*
CCOc1ccc(C2Cn3nnc(-c4nc(-c5cccnc5)no4)c3CO2)cc1 (stereo unspecified),-5.2%
Cn1ccnc1CN1C[C@@H](F)[C@@H](OCc2nc3ccc(F)cc3[nH]2)C1,-6.5%[44.1 µM]
COCC(=O)N1CCc2nc(C(C)C)nc(-c3ccc(OC)cc3)c2CC1,-11.3%
Cc1ccc(CCNC(=O)c2cc3sccc3n2Cc2ccc(C)cc2)cc1,i
CN1CCc2nc3sc(C(=O)c4ccc(F)cc4)c(N)c3cc2C1,-7.1%
SMILES,Pf Dd2 growth
O=S(=O)(N[C@@H]1C[C@H](Cn2cc(C3CC3)nn2)[C@@H](O)[C@H]1O)c1ccccc1,-25.0%[44.1 µM]
COc1ccc(N2CCN(C(=O)CSc3nc4ccccc4nc3Cc3ccc(Cl)cc3)CC2)cc1,i
CCCCNC(=O)c1cc(NC(=O)CC)cc2nc(C)ccc12,-1.6%
CNC(=O)N1CCC(C2CCN(C(=O)c3ccc(OC)c(F)c3)C2)CC1 (stereo unspecified),-4.3%
COc1cc(Cl)c(C)cc1NC(=O)c1ccc2c(Cl)c3c(nc2c1)CCC3,15.9%
Cc1noc(CN2CCN(c3nc(N)nc4c3CCC4)CC(O)C2)n1 (stereo unspecified),2.8%
c1cc(-c2cc3c(ccn3Cc3ccncc3)c(N3CCOCC3)n2)c2[nH]ncc2c1,-25.0%[44.1 µM]
Cc1cc(NC(=O)CSc2nc3c([nH]c4ccccc43)c(=O)n2-c2ccccc2F)no1,10µM*
CCc1cccc(NC(=O)c2ccc3c(c2)N(C)C2CCCN2C3=O)c1 (stereo unspecified),-7.3%
CN(Cc1ccccc1)c1ncccc1CNC(=O)Nc1ccccc1F,-16.3%
COc1ccc(C(=O)N2C3CCCC2CC(=O)C3)cc1,-0.4%[44.1 µM]
O=C(NCc1ccncc1)C1CN(Cc2cccnc2)CC12CCOCC2 (stereo unspecified),7.6%
O=C1NC2(CCN(Cc3ccccc3C(F)(F)F)C2)COc2ccccc21 (stereo unspecified),i
CCCNC(=O)C(NC(=O)c1ccccc1C)C1CCN(C(=O)C2CCCC2)CC1 (stereo unspecified),-16.8%
COc1ccc(CN(Cc2ccco2)C(=O)COc2ccccc2Cl)cc1,14.2%
O=C(O)CCCC(=O)N1Cc2ccccc2CC2(CCCN(Cc3ccccc3)C2)C1 (stereo unspecified),-1.9%
COc1ccc(-c2nc(C(C)C)nc3c2CCN(C(=O)NC2CCCC2)CC3)cc1,-2.8%
Cc1ccc(Cl)cc1-n1ncc2c(NCCCc3ccccc3)ncnc21,20.3%
COc1ccccc1N1CCN(C(=O)c2c(C)oc3ncn(CC(C)C)c(=O)c23)CC1,8.4%
Cc1noc([C@@H]2CN(C(=O)CCC(C)C)C[C@H]2CO)n1,16.8%
CCOc1ccc(NC(=O)CC2Nc3cccc4cccc(c34)NC2=O)cc1 (stereo unspecified),7.7%
CCc1nc2c(c(-c3ccc(OC)cc3)n1)CCN(Cc1ccc(C(F)(F)F)cc1)CC2,11.2µM*
O=C1C[C@@H]2CCN(C(=O)c3ccccc3)C[C@@H]2CCN1Cc1cccnc1,14.0%[44.1 µM]
COCCNC(=O)Cc1ccc(N(Cc2cccc(F)c2)C(=O)c2ccco2)cc1,i
CC(C)OCCCNC(=O)c1nn(C)c2c1CSc1ccccc1-2,-23.3%
SMILES,Pf Dd2 growth
CCCNC(=O)C1COC2(CCN(C(=O)CC(C)C)CC2)N1C(=O)c1cccc(OC)c1 (stereo unspecified),12.3%
CN(Cc1ccco1)C(=O)c1cccc2c1CCN2C(=O)Nc1ccccc1,i
c1cc2nnc(C3CCC3)n2nc1NCC1CCCO1 (stereo unspecified),-13.2%
COCc1cc(CNC(=O)c2ccc(C3CCNC3)cc2)[nH]n1 (stereo unspecified),6.6%
COc1ccc(-c2nc(-c3ccccc3)nc3c2CN(C(=O)Cc2ccccn2)CC3)cc1,5.62µM*
COc1ccc(-c2cn3c(n2)sc2cc(C(=O)Nc4cc(OC)cc(OC)c4)ccc23)cc1,i
O=C1OC2(CN1CC1CCOCC1)CN(C(=O)c1ccc(Oc3ccccc3)cc1)C2,-6.2%[44.1 µM]
CN[C@@H](C)C(=O)N1CCC(c2cc(N3CCOCC3)nc(C)n2)CC1,8.6%
CC(C)CCN1CCC2(CC1)C(=NC1CCCC1)NC(=O)N2c1cc(F)cc(F)c1,-27.7%
O=[N+]([O-])c1cccc(-c2noc([C@@H]3C[C@@H](O)CN3CC3CCCCC3)n2)c1,i
COCc1ccc(C(=O)N2CC[C@@H](NC(=O)c3cnccn3)[C@H](O)C2)o1,1.1%
CCOc1ccc(NC(=O)CSc2cn(CCNC(=O)c3ccccc3F)c3ccccc23)cc1,-18.1%
CC(C)CNC(=O)C1Cn2cccc2C(=O)N1Cc1cccnc1 (stereo unspecified),7.94µM*
COc1cc(O)ccc1-c1nc2ccc(Br)cn2c1Nc1ccccc1C,6.31µM*
COc1cccc(N2C(=O)NC(=NC3CCCC3)C23CCN(CC2CC2)C3)c1 (stereo unspecified),-7.0%
Cc1ccc(C(=O)N2CCC(N3C(=O)C4(CCCC4)C3c3ccccc3)CC2)s1 (stereo unspecified),-37.8%
